Data on 17 compounds can be found in PubChem BioAssay.

The test system of assay [1] is Human papillomavirus type 1a protein E7 (residues 44-93). The experiment in a line: small molecules binding HPV E7 44-93 – biochemical, small-molecule microarray, residues 44-93, 635 nm fluorescence, primary screen (AID 1108).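 Also: E7 fragment applied at 1 µg/mL in TBST for 1 h at 4 C; score combines spot fluorescence with its signal to noise ratio.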 The note with it: fluorescence 635 nm, higher = more signal.
Assay [2] is described as follows: hepatitis C replication reporter changes, two-sided – Huh7 cells, luciferase reporter, HCV replication inhibitor project, primary screen (AID 1109).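 Also: huh7 hepatoma cells harbouring a luciferase neomycin HCV replicon reporter; luciferase luminescence as measure of HCV replicon replication; test concentration not given here.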 The note with it: Huh7 HCV replicon luciferase reporter, 48 h; higher = more signal. On the technique in general: A reporter such as luciferase makes a cellular process visible.
Assay [3] has as its target Left-right determination factor 2 (Homo sapiens) (UniProt O00292). The experiment in a line: small molecules binding LEFTY2 protein – biochemical, small-molecule microarray, 635 nm fluorescence scan, primary screen (AID 1110). The note with it: higher = more signal.
Assay [4] concerns the target Calmodulin-1 (Homo sapiens) (UniProt P0DP23). The experiment in a line: small molecules binding calmodulin-1 with EGTA – biochemical, small-molecule microarray, Cy5-labelled CALM1, profiling panel (AID 1111).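 Also: labelled calmodulin applied in Tris saline Tween buffer holding calcium plus EGTA and DTT.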 Particulars: Cy5-CALM1 binding fluorescence, higher = more signal.
Assay [5] shares this target. The assay can be described thus: small molecules binding Ca-loaded calmodulin-1 – biochemical, small-molecule microarray, Cy5-labelled CALM1, plus calcium, artefact control for SMM control-protein annotation, profiling panel (AID 1112).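 Also: score merges spot fluorescence with signal to noise from triplicate slides.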 Particulars: Cy5-CALM1 binding fluorescence, higher = more signal.
Assay [6] in a line: probe aWnt5a binding to arrayed compounds – biochemical, biotinylated probe, 635/667 nm fluorescence, primary screen (AID 1113).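 Also: score merges 667 nm fluorescence intensity with signal-to-noise per printed feature.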 The note with it: small-molecule microarray, higher = more signal.
A short description of assay [7]: probe aShh binding to arrayed compounds – biochemical, biotinylated probe, 635/667 nm fluorescence, primary screen (AID 1114).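 Also: probe is biotin-labelled aShh protein from a stem cell growth factor screen; measures binding of labelled protein to compounds printed on the slide; score merges feature fluorescence at 667 nm with signal-to-noise.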 Particulars: small-molecule microarray, higher = more signal.
The nature of assay [8]: probe aNog binding to arrayed compounds – biochemical, biotinylated probe, 635/667 nm fluorescence, primary screen (AID 1115).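 Also: probe is biotinylated aNog protein used at 0.15 µg/mL for 1 h at 4 C; z-score combines 667 nm fluorescence of each spot with its signal to noise.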 The note with it: small-molecule microarray, higher = more signal.
The target in assay [9] is Torsin-1A-interacting protein 1 (Homo sapiens) (UniProt Q5JTV8). The experiment in a line: compound microarray binding of lysate hLAP1 – cell lysate, small-molecule microarray, COS7 lysate, 635/667 nm fluorescence, primary screen (AID 1116). Particulars: 635 nm fluorescence, higher = more signal.
Torsin-1A-interacting protein 1 (Homo sapiens), sequence (Q5JTV8 whole entry, looked up): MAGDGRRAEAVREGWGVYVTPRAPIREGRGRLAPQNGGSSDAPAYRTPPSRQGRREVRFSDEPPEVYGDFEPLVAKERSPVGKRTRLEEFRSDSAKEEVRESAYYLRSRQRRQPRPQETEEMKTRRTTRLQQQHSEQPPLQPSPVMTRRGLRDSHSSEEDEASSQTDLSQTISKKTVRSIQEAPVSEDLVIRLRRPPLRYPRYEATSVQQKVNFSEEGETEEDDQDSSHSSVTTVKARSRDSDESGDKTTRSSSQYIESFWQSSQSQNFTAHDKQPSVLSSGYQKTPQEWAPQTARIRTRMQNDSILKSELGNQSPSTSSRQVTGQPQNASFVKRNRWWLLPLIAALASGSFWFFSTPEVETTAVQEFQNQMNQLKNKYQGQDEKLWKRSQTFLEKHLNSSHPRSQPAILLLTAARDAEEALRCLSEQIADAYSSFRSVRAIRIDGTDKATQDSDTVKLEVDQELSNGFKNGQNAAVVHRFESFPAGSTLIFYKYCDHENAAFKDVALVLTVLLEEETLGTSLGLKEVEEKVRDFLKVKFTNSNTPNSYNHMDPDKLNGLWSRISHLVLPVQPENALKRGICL
In assay [10] the target is Alpha-bungarotoxin (Bungarus multicinctus) (UniProt P60615). The experiment in a line: compounds binding labelled alpha-BTX control protein – biochemical, small-molecule microarray, Alexa647 label, 635/667 nm fluorescence, artefact control for SMM control protein annotation, profiling panel (AID 1117). The note with it: alpha-BTX-A647 binding fluorescence, higher = more signal.
Alpha-bungarotoxin (Bungarus multicinctus), sequence (P60615 whole entry, looked up): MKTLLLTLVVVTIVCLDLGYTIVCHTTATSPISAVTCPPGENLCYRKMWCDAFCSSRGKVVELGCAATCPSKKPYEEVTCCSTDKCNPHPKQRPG

Left-right determination factor 2 (Homo sapiens), sequence (O00292 whole entry, looked up): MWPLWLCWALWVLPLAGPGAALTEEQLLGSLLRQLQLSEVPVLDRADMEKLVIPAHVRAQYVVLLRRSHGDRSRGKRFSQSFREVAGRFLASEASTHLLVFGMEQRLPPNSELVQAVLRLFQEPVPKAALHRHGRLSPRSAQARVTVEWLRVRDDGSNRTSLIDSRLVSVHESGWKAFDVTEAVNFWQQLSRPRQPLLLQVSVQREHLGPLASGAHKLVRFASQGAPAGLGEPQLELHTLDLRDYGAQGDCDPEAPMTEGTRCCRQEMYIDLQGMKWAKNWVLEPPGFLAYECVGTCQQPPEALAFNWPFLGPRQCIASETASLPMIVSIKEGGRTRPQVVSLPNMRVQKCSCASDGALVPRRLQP

As for `NC(=O)[C@@H]1[C@H]2C(=O)O[C@H](c3ccccc3)[C@H](c3ccccc3)N2[C@H](c2ccc(O)cc2)[C@@]12C(=O)Nc1ccccc12`, the composite z-score in [1] is 0.812; in assay [3], -2.27; in [4], -0.395; in [5], -0.127; in assay [6], -0.127; in [7], -0.0553. In addition, the values for the composite z-score in assay [8], in assay [9] and in [10] were 0.264, -1.02 and -0.674, respectively. In addition, in assay [2], the z-score was -1.1.
As for `C=C[C@@H](COC(=O)OC(C)(C)C)N(Cc1ccc(OC)cc1)S(=O)(=O)c1ccc(Br)cc1`, the composite z-score in assay [1] is 1.28; in [3], 0.537; in [4] it was -0.042; in assay [5], -0.439; in assay [6], -0.0977; in assay [7], 0.0121. Further, the composite z-score in assay [8] is -0.326; in assay [9], 0.173; in [10] it was 0.268. In assay [2], this compound yielded a z-score of -0.987.
Take `[N-]=[N+]=Nc1ccccc1[C@@H]1OC(c2ccc(OCCCO)cc2)=N[C@]1(Cc1ccccc1)C(=O)N1CCOCC1`: the composite z-score in assay [1] turned out to be 1.44; in [3], 0.425; in assay [4], 1.65; in assay [5], 0.959; in assay [6] it was 0.72; in assay [7] it was 0.315. Also, the composite z-score was found to be 0.314 in [8], 1.21 in [9] and 1.3 in assay [10]. The z-score in [2] was -1.41.
On to `C=CCOC(=O)[C@@H]1[C@H]2C(=O)O[C@H](c3ccccc3)[C@H](c3ccccc3)N2[C@H](c2ccc(OCCOC(=O)[C@H]3C[C@H]4C(=O)N5CCC[C@H]5C(=O)N4[C@H]3c3ccc(O)cc3)cc2)[C@@]12C(=O)Nc1ccc(I)cc12`, for which the composite z-score in assay [1] was 0.453; in assay [3] it was 0.928; in [4], 1.02; in [5], -0.181; in [6], -0.203; in assay [7], 0.285. For the same compound, the figures for the composite z-score in [8], in [9] and in assay [10] were -0.326, 0.65 and 1.61, respectively. Moreover, the z-score in assay [2] was -1.5.
Consider `C=CC(=C)[C@H]1Oc2ccccc2S(=O)(=O)N2CCC[C@@H]12`, for which the composite z-score in [1] is -1.24; in [3], 0.0569; in assay [4] it was -0.523; in assay [5], -0.536; in assay [6] it was -0.138; in [7], -0.0211. Moreover, the composite z-score is -0.353 in assay [8], -0.448 in assay [9] and 0.279 in assay [10]. The compound further gave a z-score in assay [2] of -3.25.
With `C=CCOC(=O)[C@H]1[C@@H]2C(=O)O[C@@H](c3ccccc3)[C@@H](c3ccccc3)N2[C@@H](c2ccc(OCCOC(=O)[C@@H]3C[C@@H]4C(=O)N[C@@H](CCCCNC(C)=O)C(=O)N4[C@@H]3c3ccc(O)cc3)cc2)[C@]12C(=O)Nc1ccccc12`, the composite z-score is 1.32 in assay [1]; 0.515 in assay [3]; 1.72 in assay [4]; 0.365 in assay [5]; -0.0704 in assay [6]; 0.196 in assay [7]. The values for the composite z-score in [8], in [9] and in assay [10] were 0.45, 0.622 and 2.51, respectively. This compound also had a z-score in assay [2] of -0.413.
With `C=C(/C(=C/C[C@H](OC(C)=O)c1ccccc1OCCO)c1cnc2ccccc2c1)C(C)C`, the composite z-score was 0.101 in assay [1]; -0.0274 in [3]; 0.361 in [4]; -0.378 in assay [5]; -0.034 in assay [6]; 0.184 in assay [7]. The composite z-score in [8] was -0.036; in assay [9], 0.327; in assay [10], 1.19. This compound yielded a z-score in assay [2] of -2.42.
Regarding `COC(=O)[C@@]1(Cc2ccc(OC)cc2)[C@H]2c3cc(C(=O)N4CCCC4)n(Cc4ccc(O)c(OC)c4)c3C[C@H]2CN1C(=O)c1ccccc1`, the composite z-score in assay [1] is 0.425; in assay [3] it was -0.114; in assay [4] it was 2.7; in [5] it was 0.957; in assay [6], 0.755; in assay [7], 1.04. In addition, the composite z-score in assay [8] amounted to 2.35; in assay [9] it was 3.25; in [10], 1.25. This compound displayed a z-score in assay [2] of -1.78.
With `C=C[C@H](CO)NS(=O)(=O)c1ccc(Br)cc1`, the composite z-score in [1] is 1.05; in assay [3], 0.375; in assay [4], 0.158; in assay [5], -0.268; in assay [6] it was -0.096; in assay [7] it was -0.2. The values for the composite z-score in assay [8], in [9] and in assay [10] were -0.266, 0.306 and 0.275, respectively. In addition, in assay [2], the z-score was 0.109.
As for `CO[C@H]1O[C@H](CO)[C@@H](OC(=O)Nc2ccccc2)[C@H](OC(=O)Nc2ccccc2)[C@@H]1OC(=O)Nc1ccccc1`, the composite z-score in assay [1] was 1.39; in assay [3], 0.179; in assay [4] it was 0.928; in assay [5], -0.136; in [6], 0.111; in assay [7] it was -0.0793. In addition, the composite z-score in assay [8] was -0.541; in assay [9], 0.835; in assay [10], 0.796. The compound also gave a z-score in [2] of -1.93.
Take `[N-]=[N+]=Nc1ccccc1[C@@H]1OC(c2ccc(OCCCO)cc2)=N[C@]1(CCS(=O)(=O)c1ccccc1)C(N)=O`: the composite z-score is 1.38 in assay [1]; -0.109 in assay [3]; 0.925 in [4]; 0.629 in assay [5]; 0.29 in assay [6]; 0.57 in [7]. Further, the composite z-score in [8] turned out to be 1.51; in assay [9], 1.81; in [10] it was 0.992. Further, the z-score in assay [2] is 0.272.
Regarding `CO[C@H]1O[C@H](CO)[C@@H](OC(=O)Nc2cccc(F)c2)[C@H](OC(=O)Nc2ccccc2)[C@@H]1OC(=O)Nc1ccccc1`, the composite z-score was 1.26 in [1]; 0.071 in [3]; 0.471 in assay [4]; -0.365 in [5]; 0.0257 in assay [6]; 0.365 in assay [7]. The composite z-score in assay [8] is 0.883; in [9], 0.642; in assay [10], 0.0941. In assay [2], this compound displayed a z-score of -3.23.
On to `CCCC[C@@H]1C[C@H]1[C@@H](NC(=O)c1ccccc1)c1ccc(C(=O)OC)cc1`, for which the composite z-score in [1] was -0.541; in assay [3] it was -1.9; in [4], 0.155; in assay [5], 0.685; in assay [6] it was -0.0236; in assay [7], -0.0849. In addition, the composite z-score is -1.02 in [8], -0.679 in [9] and -0.0885 in [10]. Besides, the z-score in [2] is -1.15.
As for `O=C1C[C@@](C(=O)NC2CC2)(c2ccc([N+](=O)[O-])cc2)[C@@H](c2ccc(CO)cc2I)N1C1CCCCC1`, the composite z-score in assay [1] is 1.43; in assay [3] it was 0.434; in assay [4], 0.581; in assay [5], -0.183; in assay [6], -0.101; in assay [7] it was 0.0756. The composite z-score in [8] was determined as 0.217; in assay [9], 0.388; in assay [10], 1.24. Moreover, the z-score in assay [2] was -1.97.
Regarding `O=C1c2ccccc2[C@](Cc2ccccc2I)(C(=O)NCC(F)(F)F)[C@H](c2ccc(CO)cc2)N1Cc1ccccc1Cl`, the composite z-score in assay [1] was 1.41; in [3] it was -0.141; in assay [4], 1.03; in assay [5], 0.512; in assay [6] it was -0.0472; in assay [7], 0.0632. Further, the values for the composite z-score in assay [8], in [9] and in [10] were -0.239, 0.208 and 0.918, respectively. Further, in assay [2], the z-score is -0.798.
As for `COCCOC(=O)N1C(=O)[C@@]2(c3cc(C#Cc4ccc(OC)cc4)ccc31)[C@H](c1ccc(OCCO)cc1)N1[C@H](c3ccccc3)[C@H](c3ccccc3)OC(=O)[C@H]1[C@@H]2C(=O)N1CCN(c2ncccn2)CC1`, the composite z-score is 0.819 in [1]; 1.08 in assay [3]; 1.12 in [4]; 0.715 in assay [5]; -0.0585 in assay [6]; -0.26 in [7]. Further, the composite z-score came out at 0.0308 in [8], 0.391 in assay [9] and 0.953 in [10]. The z-score in [2] is -1.45.
`CC[C@@H]1C=C(C(=O)O)[C@H](c2ccc(Br)cc2)N1S(=O)(=O)c1ccc(C)cc1`: the composite z-score is 0.618 in assay [1]; -0.124 in [3]; 1.17 in assay [4]; 0.244 in assay [5]; -0.154 in assay [6]; -0.0769 in assay [7]. The composite z-score in assay [8] is 0.581; in assay [9], 0.532; in assay [10], 0.535. The compound also displayed a z-score in assay [2] of -0.832.
